# Inconclusive results are not listed. The source made the active and inactive calls. Rule for the calls, unless noted: active = hit-call score of the fitted dose curve at least 0.9, where 1 is the maximum; inactive = score below 0.9.
# Tests used:
# [1] = CCTE_Deisenroth_H295R-HTRF_384WELL_ESTRADIOL: CCTE's H295R-HTRF Assay Evaluation of Estradiol Concentration, Deisenroth Lab (AID 2284361); details: actives raise or lower the signal
# Method in brief: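 H295R cells exposed 48 h to chemicals at 0.001 - 100 uM final (nine points, triplicate); estradiol in conditioned medium measured by HTRF immunoassay, fitted bidirectionally versus DMSO. Viability by CellTiter-Glo on same plates.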
# [2] = CCTE_Deisenroth_H295R-HTRF_384WELL_TESTOSTERONE: CCTE's H295R-HTRF Assay Evaluation of Testosterone Concentration, Deisenroth Lab (AID 2284373); details: actives raise or lower the signal
# Method in brief: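 Secreted testosterone was quantified by HTRF immunoassay of medium from human adrenocortical H295R cells after 48 h chemical exposure at 0.001–100 uM final. Gain or loss was fitted against DMSO. ATP-based viability was read on matched wells, five experimental replicates.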
# [3] = CCTE_Deisenroth_H295R-HTRF_384WELL_CTOX: Cytotoxicity Assessment in CCTE's H295R-HTRF Assay, Deisenroth Lab (AID 2284380; active = hit-call score of the fitted dose curve at least 0.9, where 1 is the maximum)
# Method in brief: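 H295R adrenocortical carcinoma cells plated 24 h, then exposed 48 h to nine-point series 0.001–100 uM final, triplicate, n=5. ATP measured by CellTiter-Glo 2.0 luminescence on same plates after medium collection; loss versus DMSO.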
# [4] = test system: SRY-box transcription factor 17 (SOX17) Protein Expression, Deisenroth Lab, SOX17 (gene 64321); assay: CCTE_Deisenroth_DEVTOX-GLR_legacy_Sox17: (Legacy) CCTE's DevTox GLR-Endo Assay Evaluation of SRY-box transcription factor 17 (SOX17) Protein Expression, Deisenroth Lab (AID 2284341); details: actives raise or lower the signal
# Method in brief: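 RUES2-GLR human pluripotent cells, seeded 24 h, then differentiated 48 h in defined media with two chemical exposures 24 h apart (1 nM - 200 uM, 10 points). Sox17+ fraction from high-content fluorescence imaging; bidirectional fit versus 0.2% DMSO.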
# SERPINA7 (gene 6906) = assay: CCTE_GLTED_hTBG: CCTE's human Thyroxine-binding Globulin (TBG) Inhibition Assay, Great Lakes Toxicology and Ecology Division (GLTED) Lab (AID 2284343; active = hit-call score of the fitted dose curve at least 0.9, where 1 is the maximum;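 note: active chemicals lower fluorescence versus DMSO baseline by displacing probe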)
# Method in brief: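 hTBG + test chem, 2 h; ANSA probe displacement; fluorescence readout ex380/em475; DMSO = neg ctrl/baseline; cell-free.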
# [5] = test system: SRY-box transcription factor 2 (SOX2) Protein Expression, Deisenroth Lab, SOX2 (gene 6657); assay: CCTE_Deisenroth_DEVTOX-GLR_legacy_Sox2: (Legacy) CCTE's DevTox GLR-Endo Assay Evaluation of SRY-box transcription factor 2 (SOX2) Protein Expression, Deisenroth Lab (AID 2284346)
# Method in brief: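 RUES2-GLR human pluripotent cells seeded 24 h, then differentiated 48 h in defined media with two chemical doses 24 h apart (10-point, 1 nM–200 uM). Fixed, nuclear-stained, imaged; % Sox2+ cells (>5x BMAD over endoderm control median), DMSO-subtracted, fitted upward.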
# [6] = test system: SRY-box transcription factor 2 (SOX2) Protein Expression, Deisenroth Lab, SOX2 (gene 6657); assay: CCTE_Deisenroth_DEVTOX-GLR_Endo_SOX2: CCTE's DevTox GLR-Endo Assay Evaluation of SRY-box transcription factor 2 (SOX2) Protein Expression, Deisenroth Lab (AID 2284412; active = hit-call score of the fitted dose curve at least 0.9, where 1 is the maximum)
# Method in brief: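 RUES2-GLR human pluripotent cells were seeded 24 h, then differentiated 48 h with two chemical exposures 24 h apart. Cells were fixed, nuclei stained and imaged by high-content microscopy. Endpoint is %SOX2+ cells over cell count, minus 0.2% DMSO control; 10-point series 1 nM–200 uM.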
# [7] = test system: SRY-box transcription factor 17 (SOX17) Protein Expression, Deisenroth Lab, SOX17 (gene 64321); assay: CCTE_Deisenroth_DEVTOX-GLR_Endo_SOX17: CCTE's DevTox GLR-Endo Assay Evaluation of SRY-box transcription factor 17 (SOX17) Protein Expression, Deisenroth Lab (AID 2284413)
# Method in brief: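 Endpoint: % change in SOX17+ fraction (SOX17+ cells / cell count) vs 0.2% DMSO solvent control. RUES2-GLR reporter cells, 48 h endoderm differentiation, two doses at 24 h intervals, high-content fluorescence imaging, 5 fields/well.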
# [8] = test system: Brachyury (BRA) Protein Expression, TBXT (gene 6862); assay: CCTE_Deisenroth_DEVTOX-GLR_Endo_BRA: CCTE's DevTox GLR-Endo Assay Evaluation of Brachyury (BRA) Protein Expression, Deisenroth Lab (AID 2284417)
# Method in brief: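 RUES2-GLR human pluripotent cells, seeded 24 h, then differentiated 48 h in defined media with two chemical exposures 24 h apart (10-point series, 1 nM - 200 uM). Fixed, nuclear-stained, imaged; endpoint is percent BRA+ cells minus 0.2% DMSO control.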
# [9] = CCTE_Deisenroth_DEVTOX-GLR_Endo_CellCount: Viability Assessment in CCTE's DevTox GLR-Endo Assay, Deisenroth Lab (AID 2284420)
# Method in brief: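 Human pluripotent RUES2-GLR line; 24 h pre-seed; 48 h endoderm-directed differentiation; 2 doses, q24h; 10 conc., 1 nM - 200 uM; fix + nuclear dye; 5 fields/well imaged; readout = nuclei count, % change vs 0.2% DMSO; n=4.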
# [10] = test system: SRY-box transcription factor 17 (SOX17) Protein Expression, Deisenroth Lab, SOX17 (gene 64321); assay: CCTE_Deisenroth_DEVTOX-GLR_Pluri_SOX17: CCTE's DevTox GLR-Pluri Assay Evaluation of SRY-box transcription factor 17 (SOX17) Protein Expression, Deisenroth Lab (AID 2284427; active = hit-call score of the fitted dose curve at least 0.9, where 1 is the maximum)
# Method in brief: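 Human RUES2-GLR pluripotent line; 24 h seeding, 48 h defined-media differentiation, 2 doses q24h, 10 conc 1 nM - 200 uM. Fix, nuclear stain, image 5 fields/well. Endpoint = %SOX17+ minus 0.2% DMSO; n=4.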
# [11] = test system: SRY-box transcription factor 2 (SOX2) Protein Expression, Deisenroth Lab, SOX2 (gene 6657); assay: CCTE_Deisenroth_DEVTOX-GLR_Pluri_SOX2: CCTE's DevTox GLR-Pluri Assay Evaluation of SRY-box transcription factor 2 (SOX2) Protein Expression, Deisenroth Lab (AID 2284428)
# Method in brief: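 Steps: seed RUES2-GLR cells for 24 h; start 48 h differentiation in defined media; dose test chemicals at 0 and 24 h (1 nM–200 uM); fix, stain nuclei, image; compute SOX2+ percentage against 0.2% DMSO wells.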
# [12] = test system: Brachyury (BRA) Protein Expression, Deisenroth Lab, TBXT (gene 6862); assay: CCTE_Deisenroth_DEVTOX-GLR_Pluri_BRA: CCTE's DevTox GLR-Pluri Assay Evaluation of Brachyury (BRA) Protein Expression, Deisenroth Lab (AID 2284429; active = hit-call score of the fitted dose curve at least 0.9, where 1 is the maximum)
# Method in brief: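 Human pluripotent RUES2-GLR cells, seeded 24 h, were differentiated 48 h in defined media with two chemical doses at 24-h intervals (10-point, 1 nM - 200 uM). Readout: percent BRA+ cells by fluorescent reporter imaging, minus 0.2% DMSO control.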
# [13] = CCTE_Deisenroth_DEVTOX-GLR_Pluri_CellCount: Viability Assessment in CCTE's DevTox GLR-Pluri Assay Evaluation of Total Cell Counts, Deisenroth Lab (AID 2284430)
# Method in brief: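 RUES2-GLR human pluripotent cells, seeded 24 h, then differentiated 48 h with two chemical exposures 24 h apart; 10-point series 1 nM - 200 uM. Fixed, nuclear-stained, imaged (5 fields/well); nuclei count as % change vs 0.2% DMSO.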
# [14] = VALA_MIGHUV1_ScratchOnly_WoundArea: VALA Sciences human Umbilical Vein Endothelial Cell Migration (MIGHUV) Assay, Area of Scratch Wound Inhibited Recovery (AID 2284336; active = hit-call score of the fitted dose curve at least 0.9, where 1 is the maximum)
# Method in brief: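 HUVEC monolayers (9000 cells/well) were scratched after 24 h, dosed within 30 min (six concentrations, triplicate, 0.1% DMSO), allowed 24 h recovery, then fixed. Hoechst-stained nuclei in the wound imaged; cytochalasin D as reference.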
# [15] = VALA_TUBIPS_Antagonist_CellCount: Viability Assessment in the VALA Sciences human iPS-derived Endothelial Tubule Formation (TUBIPS) Antagonism Assay (AID 2284335; active = hit-call score of the fitted dose curve at least 0.9, where 1 is the maximum)
# [16] = VALA_TUBHUV_Agonist_TubuleLength: VALA Sciences human Umbilical Vein Endothelial Tubule Formation (TUBHUV) Agonism Assay (AID 2284337; active = hit-call score of the fitted dose curve at least 0.9, where 1 is the maximum)
# Method in brief: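 HUVEC co-cultured with fibroblasts (1:3) 3 days in 10 ng/ml VEGF, then 3 days with compound plus VEGF; 0.1 % DMSO neutral control. Fixed, nuclear and CD31 stained; tubule length by fluorescence imaging.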
# [17] = VALA_TUBIPS_Agonist_CellCount: Viability Assessment in the VALA Sciences human iPS-derived Endothelial Tubule Formation (TUBIPS) Agonism Assay (AID 2284338; active = hit-call score of the fitted dose curve at least 0.9, where 1 is the maximum)
# [18] = CCTE_Mundy_HCI_iCellGluta_NOG_NeuronCount: CCTE's Neurite Outgrowth Assay in iCellGluta cells for Neuron Count, Mundy Lab (AID 2284340; active = hit-call score of the fitted dose curve at least 0.9, where 1 is the maximum;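 note: cells fixed about 48 h after compound addition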)
# Method in brief: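 Neuron count read by automated high-content imaging of Hoechst 33342 and betaIII-tubulin/Alexa Fluor-488 labelling in human iPSC glutamatergic neurons. Activity fitted relative to DMSO.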
# [19] = CCTE_Mundy_HCI_iCellGluta_NOG_NeuriteCount: CCTE's Neurite Outgrowth Assay in iCellGluta cells for Neurite Count, Mundy Lab (AID 2284342; active = hit-call score of the fitted dose curve at least 0.9, where 1 is the maximum;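 note: chemical exposure about 48 hours starting 2 hours after plating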)
smiles,measurement,setting,value
CC(=O)N1CCN(c2ccc(OC[C@H]3CO[C@](Cn4ccnc4)(c4ccc(Cl)cc4Cl)O3)cc2)CC1,outcome,[1],inactive
same,AC50,[2],0.947 µM (active)
same,outcome,[3],inactive
CC/C(=C(/CC)c1ccc(O)cc1)c1ccc(O)cc1,AC50,[4],1.24 µM (active)
same,AC50,SERPINA7 (gene 6906),1.87 µM (active)
same,AC50,[5],2.43 µM (active)
same,AC50,[6],2.78 µM (active)
same,AC50,[7],0.65 µM (active)
same,AC50,[8],0.891 µM (active)
same,AC50,[9],1.58 µM (active)
same,AC50,[10],1.83 µM (active)
same,AC50,[11],7.85 µM (active)
same,AC50,[12],1.9 µM (active)
same,AC50,[13],1.45 µM (active)
Cc1oc2c(NC(=O)c3c(Cl)cccc3Cl)cccc2c1C(C)(C)O,AC50,SERPINA7 (gene 6906),13.6 µM (active)
Clc1ccccc1C(c1ccccc1)(c1ccccc1)n1ccnc1,AC50,[1],0.129 µM (active)
same,AC50,[2],0.117 µM (active)
same,outcome,[3],inactive
CCCCOC(=O)c1ccc(O)cc1,AC50,[4],55.3 µM (active)
same,AC50,[5],100 µM (active)
same,AC50,[1],54.3 µM (active)
same,outcome,[2],inactive
same,outcome,[3],inactive
same,AC50,[6],152 µM (active)
same,AC50,[7],56.3 µM (active)
same,AC50,[8],66.5 µM (active)
same,AC50,[9],37.9 µM (active)
same,AC50,[10],51.6 µM (active)
same,AC50,[11],21.6 µM (active)
same,AC50,[12],89.2 µM (active)
same,AC50,[13],19.8 µM (active)
CCCCCCCCOc1ccc(C(=O)c2ccccc2)c(O)c1,AC50,SERPINA7 (gene 6906),39.1 µM (active)
OCCO,outcome,[4],inactive
same,outcome,[5],inactive
same,outcome,[7],inactive
same,outcome,[8],inactive
same,outcome,[9],inactive
same,outcome,[11],inactive
same,outcome,[12],inactive
same,outcome,[13],inactive
CO[C@H]1/C=C/O[C@@]2(C)Oc3c(C)c(O)c4c(O)c(c(/C=N/N5CCN(C)CC5)c(O)c4c3C2=O)NC(=O)/C(C)=C\C=C\[C@H](C)[C@H](O)[C@@H](C)[C@@H](O)[C@@H](C)[C@H](OC(C)=O)[C@@H]1C,AC50,[4],72.4 µM (active)
same,outcome,[5],inactive
same,AC50,[6],83.6 µM (active)
same,AC50,[7],70.3 µM (active)
same,AC50,[8],88.8 µM (active)
same,AC50,[9],41.5 µM (active)
same,AC50,[10],137 µM (active)
same,outcome,[11],inactive
same,AC50,[12],59.9 µM (active)
same,AC50,[13],19.8 µM (active)
CN(C)c1ccc(C(=C2C=CC(=[N+](C)C)C=C2)c2ccc(N(C)C)cc2)cc1,AC50,SERPINA7 (gene 6906),50 µM (active)
O=C(O)Cn1c(=O)n(Cc2ccc(Br)cc2F)c(=O)c2ccc(Cl)cc21,AC50,SERPINA7 (gene 6906),18.1 µM (active)
CCCCCc1ccc(N)cc1,AC50,SERPINA7 (gene 6906),29.9 µM (active)
O=c1c(-c2ccc(O)cc2)coc2cc(O)cc(O)c12,AC50,[1],21.6 µM (active)
same,AC50,[2],6.78 µM (active)
same,outcome,[3],inactive
O=C(Nc1ccc(Cl)cc1)Nc1ccc(Cl)c(Cl)c1,outcome,[14],inactive
CCCCCCCCOC(=O)c1cc(O)c(O)c(O)c1,outcome,[15],inactive
same,AC50,[16],50 µM (active)
same,AC50,[17],24.2 µM (active)
same,AC50,SERPINA7 (gene 6906),3.42 µM (active)
CC(C)(c1cc(Br)c(O)c(Br)c1)c1cc(Br)c(O)c(Br)c1,AC50,SERPINA7 (gene 6906),2.16 µM (active)
O=C(O)Cc1cc(I)c(Oc2ccc(O)c(I)c2)c(I)c1,AC50,SERPINA7 (gene 6906),0.0733 µM (active)
O=C1O[C@H]([C@@H](O)CO)C(O)=C1O,outcome,[18],inactive
same,outcome,[19],inactive
NC(=O)c1nc(-c2cccc(-c3cc(F)ccc3OCC(F)(F)C(F)(F)F)c2)n[nH]1,AC50,SERPINA7 (gene 6906),3.35 µM (active)
